Measured values as given in the supplement of paper PMC6555819.

Assays:
Experiment in all cases: PBM binding z-score (relative to random genomic background probes); higher = stronger binding; sequences stand for … in GC…GCGATTGACAGCGTAGAATGAAGG
[1] = system: RARb homodimer (NR concentration 270 nM)
Procedure, shortened: (§1)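 Each nuclear receptor dimer, without ligand, was incubated for 1 h on custom Agilent 4×180K protein-binding microarrays. Binding was detected with antibodies against each partner (one per run), and scanned fluorescence was regression-normalized. The binding z-scores are referenced to random human genomic background probes.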

[2] = system: RARg:RXRa (NR concentration 270 nM, RXRa partner concentration 90 nM)
Procedure, shortened: as §1

[3] = system: RARg homodimer (NR concentration 270 nM)
Procedure, shortened: as §1

[4] = system: RXRa DBDmut IVT, anti-RXR (DBD mutation: RXRa K156A/R161A, NR concentration 90 nM)
Procedure, shortened: as §1

[5] = system: RXRa homodimer (NR concentration 180 nM)
Procedure, shortened: as §1

[6] = system: THRa:RXRa (NR concentration 90 nM, RXRa partner concentration 90 nM)
Procedure, shortened: as §1

[7] = system: THRa homodimer (NR concentration 90 nM)
Procedure, shortened: as §1

[8] = system: VDR homodimer (NR concentration 270 nM)
Procedure, shortened: as §1

Sequence: CGTCCAAGGTCATAGGAGGTCAGGGAAGACAGAT
- PBM binding z-score [1]: 5.2
- PBM binding z-score [2]: 6.79
- PBM binding z-score [3]: 7.15
- PBM binding z-score [4]: 3.89
- PBM binding z-score [5]: 6.99
- PBM binding z-score [6]: 5.41
- PBM binding z-score [7]: 3.54
- PBM binding z-score [8]: 4.28

Sequence: ATACCAAGGTGATCGTGAGGTCGCTGATACTAAC
- PBM binding z-score [1]: 1.68
- PBM binding z-score [2]: 2.37
- PBM binding z-score [3]: 0.989
- PBM binding z-score [4]: 0.175
- PBM binding z-score [5]: 1.43
- PBM binding z-score [6]: 3.3
- PBM binding z-score [7]: 2.48
- PBM binding z-score [8]: 1.6

Sequence: ATCTCTAGGTAACCAAGTTCAGTTAATGCCGAAC
- PBM binding z-score [1]: 1.74
- PBM binding z-score [2]: 1.09
- PBM binding z-score [3]: 1.12
- PBM binding z-score [4]: 1.33
- PBM binding z-score [5]: 0.444
- PBM binding z-score [6]: 1.97
- PBM binding z-score [7]: 1.43
- PBM binding z-score [8]: 3.19

Sequence: CATCCAAGGTCATAGGAGGTCAGTGAAGACAGAT
- PBM binding z-score [1]: 5.07
- PBM binding z-score [2]: 7.02
- PBM binding z-score [3]: 7.22
- PBM binding z-score [4]: 3.91
- PBM binding z-score [5]: 7.03
- PBM binding z-score [6]: 5.14
- PBM binding z-score [7]: 3.35
- PBM binding z-score [8]: 5.28

Sequence: ATCTCTAGGTAACAAGTTCGGTGAAAGAGAGGAC
- PBM binding z-score [1]: 1.21
- PBM binding z-score [2]: 0.788
- PBM binding z-score [3]: 0.885
- PBM binding z-score [4]: 0.327
- PBM binding z-score [5]: 0.444
- PBM binding z-score [6]: 1.48
- PBM binding z-score [7]: 0.922
- PBM binding z-score [8]: 1.22

Sequence: TAGCCTAGGTCTTGCGGGCCAGTATAGTGTCGGC
- PBM binding z-score [1]: -0.413
- PBM binding z-score [2]: -0.507
- PBM binding z-score [3]: -0.639
- PBM binding z-score [4]: -1.09
- PBM binding z-score [5]: -0.623
- PBM binding z-score [6]: -0.606
- PBM binding z-score [7]: -1.12
- PBM binding z-score [8]: -1.13

Sequence: CGTCCAGGGTCAGCAGGTCAGTGAAAGCGACGTG
- PBM binding z-score [1]: 4.51
- PBM binding z-score [2]: 6.01
- PBM binding z-score [3]: 5.75
- PBM binding z-score [4]: 1.59
- PBM binding z-score [5]: 5.4
- PBM binding z-score [6]: 3.61
- PBM binding z-score [7]: 1.32
- PBM binding z-score [8]: 1.25

Sequence: TAGCCTAGGTCAGATCGGGCCAGTATACGCTATA
- PBM binding z-score [1]: 2.17
- PBM binding z-score [2]: 2.61
- PBM binding z-score [3]: 3.1
- PBM binding z-score [4]: -0.634
- PBM binding z-score [5]: 1.44
- PBM binding z-score [6]: 4.09
- PBM binding z-score [7]: 0.0638
- PBM binding z-score [8]: -0.176

Sequence: CCAGACAGGTGAGAAGGTAACTCAACCTCGATTA
- PBM binding z-score [1]: 0.715
- PBM binding z-score [2]: 0.716
- PBM binding z-score [3]: 0.698
- PBM binding z-score [4]: 0.0591
- PBM binding z-score [5]: 0.59
- PBM binding z-score [6]: 0.724
- PBM binding z-score [7]: 0.31
- PBM binding z-score [8]: -0.0105

Sequence: CGTACTGGGCCAAAGGTCATTGATTCCAATGCTC
- PBM binding z-score [1]: 4.66
- PBM binding z-score [2]: 5.89
- PBM binding z-score [3]: 4.65
- PBM binding z-score [4]: 1.3
- PBM binding z-score [5]: 6.26
- PBM binding z-score [6]: 3.6
- PBM binding z-score [7]: 0.976
- PBM binding z-score [8]: 2.28

Sequence: CTCGAAACGTCGTGCTCAGGTGAGTATACCAAAC
- PBM binding z-score [1]: -0.132
- PBM binding z-score [2]: -0.476
- PBM binding z-score [3]: -0.311
- PBM binding z-score [4]: -0.187
- PBM binding z-score [5]: -0.479
- PBM binding z-score [6]: 0.94
- PBM binding z-score [7]: 0.555
- PBM binding z-score [8]: -0.446

Sequence: TCTTGTAGTTCAATAGAGGTTAAGAAAGTGCGCT
- PBM binding z-score [1]: 2.27
- PBM binding z-score [2]: 2
- PBM binding z-score [3]: 2
- PBM binding z-score [4]: 2.27
- PBM binding z-score [5]: 2.15
- PBM binding z-score [6]: 3.61
- PBM binding z-score [7]: 0.104
- PBM binding z-score [8]: 1.59

Sequence: CGTCAAAGTTCAAGGTAACTTAACAGAAAGCAGC
- PBM binding z-score [1]: 3.81
- PBM binding z-score [2]: 5.06
- PBM binding z-score [3]: 6.29
- PBM binding z-score [4]: 4.24
- PBM binding z-score [5]: 4.36
- PBM binding z-score [6]: 2.71
- PBM binding z-score [7]: 0.957
- PBM binding z-score [8]: 2.74

Sequence: CGTCAAAGTTCAACGAAGGTAACGTAAAGCACGC
- PBM binding z-score [1]: 4.08
- PBM binding z-score [2]: 5.47
- PBM binding z-score [3]: 6.39
- PBM binding z-score [4]: 4.2
- PBM binding z-score [5]: 4.5
- PBM binding z-score [6]: 4.52
- PBM binding z-score [7]: 0.29
- PBM binding z-score [8]: 3.33

Sequence: CCTACTTGGCCATTCAGAGGTCATTGATCATATG
- PBM binding z-score [1]: 3.93
- PBM binding z-score [2]: 3.64
- PBM binding z-score [3]: 2.6
- PBM binding z-score [4]: 1.92
- PBM binding z-score [5]: 3.73
- PBM binding z-score [6]: 3.21
- PBM binding z-score [7]: 1.66
- PBM binding z-score [8]: 3.32

Sequence: CCTACTGGGCCAGAAAGGTCATTGATGCCGATAA
- PBM binding z-score [1]: 4.36
- PBM binding z-score [2]: 4.7
- PBM binding z-score [3]: 4.43
- PBM binding z-score [4]: 0.0732
- PBM binding z-score [5]: 5.18
- PBM binding z-score [6]: 2.88
- PBM binding z-score [7]: 0.378
- PBM binding z-score [8]: 2.56

Sequence: ATCTCTAGTTAAGACTCAGTTCAGTGAAGAACGC
- PBM binding z-score [1]: 0.624
- PBM binding z-score [2]: 0.145
- PBM binding z-score [3]: 0.575
- PBM binding z-score [4]: 0.575
- PBM binding z-score [5]: 0.126
- PBM binding z-score [6]: 0.594
- PBM binding z-score [7]: 0.6
- PBM binding z-score [8]: 1.67

Sequence: GCTAGTTGGTCAGTAAAAGATCACACACCGGTCG
- PBM binding z-score [1]: 0.519
- PBM binding z-score [2]: 0.262
- PBM binding z-score [3]: 0.586
- PBM binding z-score [4]: -0.0346
- PBM binding z-score [5]: 0.0545
- PBM binding z-score [6]: -0.299
- PBM binding z-score [7]: -0.336
- PBM binding z-score [8]: -0.296

Sequence: CAAACTAGGTCAAGATCAAAGTCGGTTTGTGCCA
- PBM binding z-score [1]: 2.77
- PBM binding z-score [2]: 3.45
- PBM binding z-score [3]: 4.74
- PBM binding z-score [4]: 1.66
- PBM binding z-score [5]: 2.69
- PBM binding z-score [6]: 2.75
- PBM binding z-score [7]: 0.747
- PBM binding z-score [8]: 0.787

Sequence: TCAGCCAGGTGAAGGTAACTCAGGTACGCAGTCG
- PBM binding z-score [1]: 0.236
- PBM binding z-score [2]: 0.119
- PBM binding z-score [3]: -0.0268
- PBM binding z-score [4]: 0.397
- PBM binding z-score [5]: 0.607
- PBM binding z-score [6]: 1.8
- PBM binding z-score [7]: 0.391
- PBM binding z-score [8]: -0.347

Sequence: CCTAGCAGGCCAATCTGGGTAACTCAAGGCTTGA
- PBM binding z-score [1]: -0.251
- PBM binding z-score [2]: -0.429
- PBM binding z-score [3]: -0.124
- PBM binding z-score [4]: 0.0487
- PBM binding z-score [5]: -0.515
- PBM binding z-score [6]: 1.86
- PBM binding z-score [7]: -0.653
- PBM binding z-score [8]: -0.997

Sequence: TCTTGTAGATCAATAGAGGTTAAGGAAGTGCGCT
- PBM binding z-score [1]: 1.1
- PBM binding z-score [2]: 0.898
- PBM binding z-score [3]: 0.454
- PBM binding z-score [4]: 0.775
- PBM binding z-score [5]: 1.61
- PBM binding z-score [6]: 2.38
- PBM binding z-score [7]: -0.179
- PBM binding z-score [8]: 0.208

Sequence: CGTCCAAGGTCATAGGAGGTCAGTGATGACAGAT
- PBM binding z-score [1]: 5.33
- PBM binding z-score [2]: 6.66
- PBM binding z-score [3]: 6.93
- PBM binding z-score [4]: 3.97
- PBM binding z-score [5]: 6.5
- PBM binding z-score [6]: 5.4
- PBM binding z-score [7]: 3.25
- PBM binding z-score [8]: 4.59

Sequence: TGAATGAGGTTAAAGATCAGGGAACGTGGCGTCG
- PBM binding z-score [1]: 0.677
- PBM binding z-score [2]: 2.23
- PBM binding z-score [3]: 1.12
- PBM binding z-score [4]: 1.61
- PBM binding z-score [5]: 3.81
- PBM binding z-score [6]: 2.5
- PBM binding z-score [7]: 0.44
- PBM binding z-score [8]: 0.484

Sequence: GCTAGCAGGCCATTTGGGTCACTCACTGACGGGC
- PBM binding z-score [1]: 1.96
- PBM binding z-score [2]: 0.722
- PBM binding z-score [3]: 1.04
- PBM binding z-score [4]: 0.199
- PBM binding z-score [5]: 0.604
- PBM binding z-score [6]: 1.73
- PBM binding z-score [7]: 0.972
- PBM binding z-score [8]: 0.0479

Sequence: ACAGACAGGTGATGAATGTAACTCAGGCTATCAT
- PBM binding z-score [1]: -0.0762
- PBM binding z-score [2]: 0.375
- PBM binding z-score [3]: 0.506
- PBM binding z-score [4]: -0.126
- PBM binding z-score [5]: 0.591
- PBM binding z-score [6]: 0.0526
- PBM binding z-score [7]: -0.294
- PBM binding z-score [8]: -0.0787

Sequence: AGAATGAGGTTATTAAGATAAGGGAATTGCGGTC
- PBM binding z-score [1]: 0.848
- PBM binding z-score [2]: 1.41
- PBM binding z-score [3]: 0.946
- PBM binding z-score [4]: 1.84
- PBM binding z-score [5]: 1.8
- PBM binding z-score [6]: 1.95
- PBM binding z-score [7]: 0.273
- PBM binding z-score [8]: 0.849

Sequence: ATCGAAAGGTCGAGGTAAGTATAGAGAAAGGGAA
- PBM binding z-score [1]: 2.39
- PBM binding z-score [2]: 4.25
- PBM binding z-score [3]: 4.27
- PBM binding z-score [4]: 0.467
- PBM binding z-score [5]: 4.6
- PBM binding z-score [6]: 2.58
- PBM binding z-score [7]: 0.233
- PBM binding z-score [8]: 0.546

Sequence: CCTAGCAGGCCAATCTGGGTCAGTCAAGGCTTGA
- PBM binding z-score [1]: 1.82
- PBM binding z-score [2]: 0.465
- PBM binding z-score [3]: 1.02
- PBM binding z-score [4]: -0.281
- PBM binding z-score [5]: -0.197
- PBM binding z-score [6]: 2.97
- PBM binding z-score [7]: -0.159
- PBM binding z-score [8]: -0.52
